Broadly, the AC50 is the concentration at which the activity in the assay is half-maximal.

For 3 compounds, AC50 and outcome results are on record in PubChem BioAssay.

Assay [1] is described as follows: viability loss in pontine glioma line – cell-based, SU-DIPG-XVII, MIPE5.0, CellTiter-Glo, qHTS, dose response (AID 1347060).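 As to AC50: cells exposed to compound for 48 hours before viability readout.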 The following applies: CellTiter-Glo ATP luminescence.
The nature of assay [2]: viability loss in pontine glioma line – cell-based, SU-DIPG-XIII, MIPE4.0, CellTiter-Glo, qHTS, dose response (AID 1347061; cut-off not given, nearly all actives have AC50 up to about 37 µM;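 also: cells exposed to compound for 48 hours before readout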). As to conditions: CellTiter-Glo ATP luminescence. In general terms: Cellular ATP, detected with luciferase, serves as a proxy for viable cell number.
Assay [3] in a line: viability loss in pontine glioma line – cell-based, SU-DIPG-IV, MIPE4.0, CellTiter-Glo, qHTS, dose response (AID 1347063; cut-off not given, nearly all actives have AC50 up to about 30 µM;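 also: compound exposure lasted 48 hours before the viability readout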). As to conditions: CellTiter-Glo ATP luminescence.
A short description of assay [4]: viability loss in pontine glioma line – cell-based, SU-DIPG-XIII, MIPE5.0, CellTiter-Glo, qHTS, dose response (AID 1347064; cut-off not given, nearly all actives have AC50 up to about 23 µM;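 as to AC50: cells exposed to compound for 48 hours before the viability read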). As to conditions: CellTiter-Glo ATP luminescence.
A short description of assay [5]: viability loss in pontine glioma line – cell-based, SU-DIPG-XXV, MIPE5.0, CellTiter-Glo, qHTS, dose response (AID 1347065).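 Also: cells exposed to compound for 48 hours before ATP readout.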 As to conditions: CellTiter-Glo ATP luminescence.
A short description of assay [6]: growth inhibition of DIPG cells – cell-based, MIPE4.0 library, CellTiter-Glo luminescence, qHTS (AID 1347066; cut-off not given, nearly all actives have AC50 up to about 30 µM;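 also: cells exposed to compound for 48 hours before readout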). The following applies: SU-DIPG-VI viability, CellTiter-Glo ATP luminescence.
Assay [7] can be described thus: viability loss in pontine glioma line – cell-based, JHH-DIPG-1, MIPE4.0, CellTiter-Glo, qHTS, dose response (AID 1347062; cut-off not given, nearly all actives have AC50 up to about 27 µM). The following applies: JHH-DIPG-1 viability, CellTiter-Glo ATP luminescence.
Assay [8] is described as follows: JHH-DIPG-1 glioma cell viability, MIPE5.0 library, CellTiter-Glo luminescence, qHTS (AID 1347067).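 Also: cells exposed to compound for 48 hours before readout.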 As to conditions: JHH-DIPG-1 glioma viability, CellTiter-Glo ATP luminescence.
Assay [9] in a line: growth inhibition of DIPG cells – cell-based, MIPE5.0 library, qHTS (AID 1347068; cut-off not given, nearly all actives have IC50 up to about 30 µM). As to conditions: SU-DIPG-XXV viability.

Results filed as inconclusive are left out. Active and inactive are the calls of the source. Unless noted, the limit is not given here; nearly all actives have AC50 up to about 26 µM.

With `Cc1cc([C@@H](C)Nc2ccccc2C(=O)O)c2nc(N3CCOCC3)cc(=O)n2c1`, the AC50 was 16.6 µM (active) in [1]; 42.9 µM (active) in [2]; 12.1 µM (active) in assay [3]; 14.8 µM (active) in assay [4]; 14.8 µM (active) in assay [5]; 38.2 µM (active) in [6].

Turning to `C[C@]12CCC3=C4CCC(=O)C=C4CC[C@H]3[C@@H]1CC[C@@]2(O)CC#N`, the outcome in assay [1], in [2], in assay [7], in assay [5], in assay [6] and in assay [8] was inactive.

For `C[C@](Cc1c[nH]c2ccccc12)(NC(=O)OC1C2CC3CC(C2)CC1C3)C(=O)NC[C@H](NC(=O)CCC(=O)O)c1ccccc1` (stereo not given in full), the call in assay [1], in [2], in [3], in assay [4], in assay [5] and in assay [6] was inactive. In addition, the call in [8] and in assay [9] was inactive.
